Marburg entry inh – inhibitors of Marburg virus binding or cell entry | Marburg virus pseudotyped entry inhibition, cell reporter | Potency, µM (doses to about 37.8 µM), for the others: top-dose activity change, negative = inhibition, actives largely listed as inhibitors | 300,000 compounds, 1.8% hits | AID 540276; calls by dose curve; tested in HEK293 cells; also: potency is read from the fitted curve at half-maximal effect
HCMV inh – inhibitors of human cytomegalovirus | HFF cells, HCMV-luciferase reporter, 72 h; hits give low values | activity change, negative = inhibition, % at 57.5 µM | 410,000 compounds, 4.5% hits | AID 1259415; in the data active = activity change below about -60%; inconclusive = no clear call, values can overlap the other calls; inactive = above about -39%
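Human foreskin fibroblasts infected with luciferase-reporter HCMV at MOI 1 PFU/cell, compounds at two doses. Luciferase measured 72 h post infection; normalized to buffer-only basal and Salinomycin (10uM) controls.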
HCV inh – HCV inhibition; Potency, µM (doses to about 41.8 µM), inactives show top-dose activity change, negative = inhibition, usual class: inhibitors; Huh7.5.1 HCVcc-Cre infection, luciferase reporter, 44 h; 340,000 compounds, 3.4% hits; active = well fitted inhibition curve with a large enough effect; inconclusive = small, poorly fitted or top-dose-only effect, or another doubt; inactive = no such curve, though single readings can be large or run the other way; also: potency is read from the fitted curve at half-maximal effect
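Infectious HCV cell culture screen: compound-treated cells (1,000/well, pre-plated 4 h) are infected with HCVcc-Cre at roughly 0.5 moi and grown 44 h. Infection is quantified by luciferase signal after 15 min substrate incubation at room temperature.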
FMDV inh – antivirals against foot and mouth disease virus; Potency, µM (doses to about 57.9 µM), for inactives: at the top dose activity change, negative = inhibition, usual class: inhibitors; FMDV antiviral cell-based qHTS; 410,000 compounds, 1.2% hits; calls by dose curve; tested in HEK293T cells; also: read-out not given here; potency is read from the fitted curve at half-maximal effect; nearly all actives have a fitted effect of over 45% in size
LASV entry inh – Lassa virus entry inhibition | Lassa virus pseudotype entry inhibition, cell reporter | Potency, µM (titrated, usually from 37.9 µM), inactives show at the top dose activity change, negative = inhibition, usual class: inhibitors | 300,000 compounds, 1.2% hits; calls by dose curve; tested in HEK293 cells; also: potency is read from the fitted curve at half-maximal effect; nearly all actives have a fitted effect of over 50% in size
* marks the source's active call; other numbers are inactive results; [ ] = dose if it differs, or a comment. This is a sample that favours compounds with a hit; in the whole collection about 7.9% have one here. % is scaled to controls: 0 for no effect and ±100 for the full control effect.

Results for Cc1ccc(C(=O)N2CCc3cc(CNC(=O)COc4ccccc4)ccc32)cc1 ?
HCMV inh: 33; FMDV inh: -22%; LASV entry inh: -6%[46.1 µM]

Results for N#CC[n+]1cc(-c2ccc(Cl)cc2)n2c1CCC2 ?
Marburg entry inh: 16%; HCMV inh: 20; HCV inh: 6%; FMDV inh: 10%; LASV entry inh: -6%

How did CCCC(=O)C1=C(c2ccc(C)c(C)c2)N(C(=O)CCC)n2c(CC)nnc2S1 do in these assays?
HCMV inh: -76*; FMDV inh: -23%; LASV entry inh: -23%[46.1 µM]

How did O=C(Nc1ccc(Cc2ccncc2)cc1)c1ccc(S(=O)(=O)N2CCCC2)cc1 do in these assays?
Marburg entry inh: inconclusive; HCMV inh: -87*; HCV inh: 5µM*; FMDV inh: 16µM*; LASV entry inh: inconclusive

Results for CNC(=S)N/N=C/c1ccc(-c2cccc(C(=O)O)c2)o1 ?
Marburg entry inh: inconclusive; HCMV inh: 0; HCV inh: 5%; FMDV inh: 14%; LASV entry inh: inconclusive

Results for Cc1ccc(OCC(=O)Nc2ccc(N3CCN(C(=O)c4ccco4)CC3)cc2)cc1C ?
Marburg entry inh: inconclusive; HCMV inh: inconclusive; HCV inh: -23%; FMDV inh: 14µM*; LASV entry inh: -20%

Results for O=C(N[C@H]1CC[C@@]23CCCN2C(=O)CCC[C@H]3[C@H]1Cc1ccccc1)C(c1ccccc1)c1ccccc1 ?
HCMV inh: -18

What do the screens show for `COC(=O)c1ccc2nc(NC(=O)C(C)C)sc2c1`?
Marburg entry inh: inconclusive; HCMV inh: 62; HCV inh: -20%; FMDV inh: 7%; LASV entry inh: inconclusive

How did O=c1c2c(nc3cc(-c4ccc(Br)cc4)[nH]n13)CCCC2 do in these assays?
Marburg entry inh: inconclusive; HCMV inh: -29; HCV inh: inconclusive; FMDV inh: 12%; LASV entry inh: inconclusive

How did COc1ccc(Cl)cc1C(=O)CSc1nnnn1C1CCCCC1 do in these assays?
Marburg entry inh: inconclusive; HCMV inh: -62*; HCV inh: inconclusive; FMDV inh: -24%; LASV entry inh: -10%

How did OC(CNCCc1ccccc1)COc1ccc(OCC(O)CNCCc2ccccc2)cc1 (centres undefined) do in these assays?
Marburg entry inh: 3.2µM*; HCMV inh: -77*; HCV inh: inconclusive; FMDV inh: -25%; LASV entry inh: inconclusive

How did COc1cc(-c2nnc(SCC(=O)N3CCCc4ccccc43)o2)cc(OC)c1OC do in these assays?
Marburg entry inh: -15%[46.1 µM]; HCMV inh: -8; FMDV inh: -22%; LASV entry inh: inconclusive

How did COCC(C)n1c(C)cc(C(=O)COC(=O)c2cccn2C)c1C (centres undefined) do in these assays?
HCMV inh: -76*; HCV inh: inconclusive; FMDV inh: inconclusive

How did CC1CN(CC(O)COc2ccc(C(C)C)cc2)CC(C)O1 (centres undefined) do in these assays?
Marburg entry inh: 23%; HCMV inh: 28; HCV inh: inconclusive; FMDV inh: -18%; LASV entry inh: -5%

How did CCOc1cccc(CN2CCC(n3cc(C(=O)N4CCCCC4)nn3)CC2)c1O do in these assays?
FMDV inh: -6%

What do the screens show for `NC1=NC(=Nc2ccc(Cl)cc2)c2ccccc21`?
Marburg entry inh: 21%; HCMV inh: -5; HCV inh: 5%; FMDV inh: 31%; LASV entry inh: -7%

Results for COC(=O)c1ccc(Cl)c(NC(=O)C2CCN(S(=O)(=O)Cc3ccccc3)CC2)c1 ?
Marburg entry inh: inconclusive; HCMV inh: -9; FMDV inh: -19%; LASV entry inh: -2%[46.1 µM]

Results for O=C(NCc1ccccc1)C(=O)NCC1OCCN1S(=O)(=O)c1ccc([N+](=O)[O-])cc1 (centres undefined) ?
HCMV inh: -78*; HCV inh: -3%; FMDV inh: -8%

What do the screens show for `O=C(Nc1cccc(Oc2ccc3c(c2)C(=O)NC3=O)c1)c1ccco1`?
Marburg entry inh: 0%; HCMV inh: 6; HCV inh: 24%; LASV entry inh: 8%

How did CC(Oc1ccc(F)cc1)C(=O)Oc1ccc(N(C)S(=O)(=O)c2ccccc2)cc1 (centres undefined) do in these assays?
Marburg entry inh: 11%; HCMV inh: -12; HCV inh: 34%; FMDV inh: -10%; LASV entry inh: 0%

What do the screens show for `O=C(O)c1ccc(/C=C2\COc3ccccc3C2=O)cc1`?
Marburg entry inh: inconclusive; HCMV inh: 33; HCV inh: -5%; FMDV inh: 22µM*; LASV entry inh: inconclusive

How did CCCCCN1C(C(=O)c2ccccc2)=C(NC(C)=O)c2ccccc2S1(=O)=O do in these assays?
Marburg entry inh: inconclusive; HCMV inh: -70*; FMDV inh: 16%; LASV entry inh: inconclusive

How did O=C(NCCc1ccccc1)C(=O)NCC(c1cccs1)S(=O)(=O)c1cccs1 (centres undefined) do in these assays?
HCMV inh: -16; FMDV inh: -22%; LASV entry inh: -24%[46.1 µM]

Results for COc1ccc(C2N(C(C)=O)CCCN2S(=O)(=O)c2ccc(C)cc2)cc1 (centres undefined) ?
Marburg entry inh: -11%[46.1 µM]; HCMV inh: -62*; HCV inh: -19%; FMDV inh: 9%; LASV entry inh: inconclusive

How did CN(C)c1cc[n+](CC(=O)Nc2c(Cl)cc(Cl)cc2Cl)cc1 do in these assays?
Marburg entry inh: 4%[46.1 µM]; HCMV inh: -67*; HCV inh: -3%; FMDV inh: -9%; LASV entry inh: 10%

Results for Cc1cc(C)cc(N2CC(c3nnc(NC(=O)c4ccco4)s3)CC2=O)c1 (centres undefined) ?
Marburg entry inh: -17%[46.1 µM]; HCMV inh: 2; FMDV inh: 1%; LASV entry inh: -5%[46.1 µM]

Results for Cc1ccc2c(c1)C(c1ccc(F)cc1)N(C(=O)C(C)C)CC(=O)N2 (centres undefined) ?
Marburg entry inh: 6%[46.1 µM]; HCMV inh: -105*; FMDV inh: 8.9µM*; LASV entry inh: 13%[46.1 µM]

How did Cc1ccc(NC(=O)CN(C)C(=O)c2ccc3[nH]c4c(c3c2)CC(C)CC4)cc1 (centres undefined) do in these assays?
Marburg entry inh: inconclusive; HCMV inh: -29; HCV inh: inconclusive; FMDV inh: -17%; LASV entry inh: inconclusive

What do the screens show for `O=c1c2sc3ccccc3c2n(Cc2cccc(C(F)(F)F)c2)c(=O)n1-c1ccccc1`?
Marburg entry inh: inconclusive; HCMV inh: -22; FMDV inh: -10%; LASV entry inh: inconclusive

How did Cc1ccc(N=N/C(=C\O)C(=O)c2ccc(Cl)cc2)cc1 do in these assays?
Marburg entry inh: inconclusive; HCMV inh: -87*; HCV inh: 10µM*; FMDV inh: inconclusive; LASV entry inh: inconclusive

Results for COc1ccc(Cl)cc1C(=O)CSc1nnnn1C1CCCC1 ?
Marburg entry inh: -18%; HCMV inh: -16; HCV inh: inconclusive; FMDV inh: 12%; LASV entry inh: -2%

What do the screens show for `Cc1ccc(C(=O)Nc2ccccc2)cc1S(=O)(=O)Nc1ccc(Br)cc1`?
HCMV inh: -23; FMDV inh: 28%; LASV entry inh: inconclusive

How did CCOC(=O)c1c(NC(=O)CN2CCCCC2)sc2c1CCC(C=O)=C2Cl do in these assays?
Marburg entry inh: 16%; HCMV inh: 14; HCV inh: 2.2µM*; FMDV inh: inconclusive; LASV entry inh: -13%

Compound activity (PubChem BioAssay)
